Mtb FBA inh: inhibits M. tuberculosis FBA enzyme | P9WQA3 | inhibition, % at 1 µM | purified M. tuberculosis FBA, fluorescence read-out | hit rate 2.3% among 360,000 | AID 588726; in the data active means inhibition above about 27%;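 further: 0% = vehicle and 100% = reference inhibitor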
TcdB GH inh: blocks C. difficile toxin B glycohydrolase activity. TcdB glycohydrolase enzymatic assay, plate reader. AID 652162. hit rate 0.24% among 350,000. inhibition, % at 9.99 µM. P18177; in the data active means inhibition above about 10%
PrPC surface inh: inhibitors of human cell surface prion protein PrPC | P04156 | TR-FRET read-out | inhibition, % at 13.8 µM | hit rate 0.43% among 370,000 | AID 720596; in the data active means inhibition above about 24%; further: 0% = median of the test wells and 100% = reference compound wells
Yp Topo-I inh: inhibitors of Yersinia pestis topoisomerase I. Y. pestis Topo-I cleavage product accumulation, plate reader. activity, % at 10 µM. hit rate 0.064% among 360,000; in the data active means activity above about 50%, passing the limit was not always enough
GDH-TPI inh: counter-screen for M. tuberculosis FBA inhibitors: GDH-TPI coupled enzymes; inhibition, % at 4.8 µM; AID 588335; GDH-TPI coupled enzyme counterscreen, NADH absorbance; hit rate 1.2% among 360,000; in the data active means inhibition above about 30%;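 further: 0% = DMSO wells and 100% = wells lacking the enzyme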
* marks the source's active call; other numbers are inactive results; x = no result shown; + = active, no number. Sampled rows, rich in hits. Any-hit rate of the full collection: about 3.2%.

SMILES	Mtb FBA inh	TcdB GH inh	PrPC surface inh	Yp Topo-I inh	GDH-TPI inh
Oc1cc(NCc2cccnc2)ccc1-c1nc2ccccc2o1	11	x	9	3	64*
c1ccc2c(c1)[IH]c1ccccc1-2	-4	2	35*	-10	0
O=C(N/N=C/c1cccs1)C(=O)Nc1cccc(Cl)c1	-2	x	5	4	20
COc1ccc(S(=O)(=O)N2CCOCC2)cc1NC(=O)CSc1ccccc1	10	2	8	11	3
COc1cc(/C=C(/C#N)c2ccc(F)cc2)ccc1OCc1ccc(C(=O)O)o1	1	x	-11	-2	45*
C=C(C)Cn1c2ccc(NC(=O)NCCc3cccs3)cc2c(=O)n1C	182*	1	-4	8	9
C[C@@H]1CN([C@@H](C)CO)C(=O)c2cc(NC(=O)CCN3CCOCC3)ccc2O[C@H]1CN(C)C(=O)Nc1ccccc1	x	-3	x	x	x
O=C(C[C@H]1CC[C@H]2[C@@H](COC[C@@H](O)CN2CCc2ccccc2)O1)NCCCN1CCOCC1	x	-1	x	x	x
CNC[C@H]1Oc2ccc(NS(=O)(=O)c3ccc(F)cc3)cc2C(=O)N([C@H](C)CO)C[C@@H]1C	x	-7	x	x	x
CCN(CC)Cc1c[nH]c2ccccc12	1	x	2	-5	12
COc1ccc(-c2ccc3n(c2=O)C[C@H]2[C@H](CO)[C@@H](C(=O)NC4CCC4)N(S(C)(=O)=O)[C@@H]32)cc1	x	0	x	x	x
CS(=O)(=O)Nc1ccc(-c2cn3cccnc3n2)cc1	115*	0	-16	3	16
O=C(O)CCC(=O)Nc1ccc(-c2nnc(-c3ccco3)o2)cc1	141*	2	0	-3	17
Cc1ccc(-n2c3nc(=O)[nH]c(=O)c-3cc3c(C)nn(-c4ccccc4)c32)c(C)c1	+	x	1	2	21
O=C1NC(=O)/C(=C/c2ccc(O)cc2)S1	-1	27*	-14	0	21
CC(=O)Nc1cccc(-c2cccc3nccn23)c1	159*	1	-7	2	-3
COc1cc(C2CC(c3ccccc3)=NN2c2ccccc2)ccc1OCC(=O)O (stereo unspecified)	+	1	-7	16	12
Cn1c(/C(C#N)=C/c2ccc(O)cc2)nc2ccccc21	-10	2	-4	7	36*
CN(C)C(=O)[C@H]1[C@H](CO)[C@H]2Cn3c(ccc(C4=CCCCC4)c3=O)[C@H]2N1Cc1ccccn1	x	1	x	x	x
Cc1nc2ccccn2c1-c1ccnn1S(=O)(=O)c1ccc(F)cc1	-2	15*	16	19	0
CCOc1cc(/C=C2\C(=O)N(c3nc(-c4ccc(Br)cc4)cs3)N=C2c2ccccc2)ccc1O	1	x	x	-31	31*
[O-]/C(=C(\C(=S)Nc1ccc(SC(F)F)cc1)[n+]1cccc(CO)c1)c1ccc(Cl)s1	-1	0	0	61*	27
Cc1c(/C=N/NC(=O)c2ccc(Br)o2)cnn1C	127*	2	6	-5	9
C[C@H]1CN([C@@H](C)CO)C(=O)Cc2cc(NC(=O)Nc3cccc4ccccc34)ccc2O[C@H]1CN(C)C(=O)Nc1ccccc1	x	0	x	x	x
CCCN(C)C[C@H]1OCCCC[C@@H](C)Oc2ccc(N(C)C)cc2C(=O)N([C@H](C)CO)C[C@H]1C	x	-30	x	x	x
SMILES	Mtb FBA inh	TcdB GH inh	PrPC surface inh	Yp Topo-I inh	GDH-TPI inh
COc1ccc2oc(C(=O)NCCc3ccccc3)c(C)c2c1	23	1	-1	30	-3
CCCC(=O)N1CC2(CN(C)C2)c2c(n(C)c3cc(OC)ccc23)[C@H]1CO	x	1	x	x	x
C[C@@H]1CN([C@H](C)CO)C(=O)c2cccc(NS(C)(=O)=O)c2O[C@@H]1CN(C)CC1CCCCC1	x	2	x	x	x
CC(C)CC#Cc1ccc2c(c1)O[C@H](CN(C)C(=O)Cc1ccccn1)[C@H](C)CN([C@H](C)CO)S2(=O)=O	x	0	x	x	x
COc1ccc(/C(O)=C2/C(=O)C(=O)N(Cc3cccnc3)C2c2ccccn2)cc1 (stereo unspecified)	-1	x	-7	-3	24
C[C@@H]1CN([C@@H](C)CO)C(=O)Cc2cc(NC(=O)CCC(F)(F)F)ccc2O[C@H]1CN(C)S(=O)(=O)c1ccc(Cl)cc1	x	0	x	x	x
CC=Cc1ccc2n(c1=O)C[C@H]1[C@H](CO)[C@@H](C(=O)NCCN3CCCC3)N(C(=O)NCCC)[C@@H]21 (mixture of isomers)	x	1	x	x	x
C[C@@H]1CN([C@@H](C)CO)C(=O)c2cc(NC(=O)c3ccncc3)ccc2O[C@@H](C)CCCCO[C@H]1CN(C)S(=O)(=O)c1ccccc1	x	1	x	x	x
CCc1c(C(=O)N/N=C/c2sccc2C)nnn1-c1nonc1N	0	1	3	-1	28
Cc1ccc(OCC(=O)N2CCOCC2)cc1C	2	0	-1	-4	3
COC(=O)c1cc(OC)c(OC)cc1NC(=S)Nc1cccc(Cl)c1	-7	x	1	-11	5
Cc1ccc(-c2nc(C#N)c(N3CCC(C(N)=O)CC3)o2)cc1	179*	-1	-1	9	15
COc1ccc(CC(=O)NCc2ccc3c(c2)cc(C)n3C)cc1	-1	0	-1	-2	7
CCOC(=O)c1cnc2c([N+](=O)[O-])cnn2c1C	0	-1	-7	0	37*
COc1ccc(-c2cnc3c(c2)C(=O)N([C@@H](C)CO)C[C@@H](C)[C@@H](CN(C)C(=O)CN(C)C)O3)cc1	x	1	x	x	x
COc1ccc(NC(=O)N(C)C[C@H]2Oc3ncc(-c4cccnc4)cc3C(=O)N([C@H](C)CO)C[C@@H]2C)cc1	x	0	x	x	x
N=c1c(C(=O)NCc2ccco2)cc2c(=O)n3ccccc3nc2n1C1CCCC1	+	1	-22	0	13
C(=N\Nc1nc2ccccc2s1)/c1ccco1	-1	x	-5	-4	42*
COP(=O)(OC)c1nc(-c2cccc3ccccc23)oc1N1CCCCC1	+	2	3	30	10
CC(C)(C)OC(=O)NCCCCCNC(=O)c1nc[nH]c1C(=O)NCc1ccc(CNC(=O)OC(C)(C)C)cc1	3	0	25*	-13	11
Cc1cc(C)c2nc(C)cc(N/N=C/c3ccc(O)cc3)c2c1	-3	16*	-9	-5	19
C/C(=N\Nc1nccnc1Cl)c1ccc(O)c(C)c1	2	5	-5	-5	44*
Cc1cc(NCCCO)n2c(nc3ccccc32)c1C#N	181*	1	-1	-13	10
CCOC(=O)c1cc2c(=O)[nH]ccc2nc1C	120*	x	-6	2	7
Cc1ccc(-c2nc3ccc(C(=O)O)cc3nc2-c2ccc(C)cc2)cc1	10	x	0	8	21
Nc1c(S(=O)(=O)c2cccs2)c2nc3ccccc3nc2n1Cc1ccc2c(c1)OCO2	7	x	5	3	10
Cc1cc(=O)oc(C)c1C(=O)NCC(C)C	2	0	5	-1	7
Cc1cc(C(=O)O)ccc1-c1ccc(/C=N/n2cnnc2)o1	6	0	-6	6	50*

Screens: PubChem, several laboratories
